Results taken from PubChem BioAssay (NCATS).
Inconclusive results are not listed. Calls of active or inactive are those of the source. Calls come from the whole dose curve; as a rule, active = well fitted curve in the direction sought with a large enough effect in the signal ratio, with a control signal flat (not every such curve was filed as active); inconclusive = small, poorly fitted or top-dose-only effect, or effect the other way, or a change in a side signal; inactive = no such curve, though single readings can be large or run the other way; the % refers to the signal ratio.

Each molecule was assayed against Estrogen receptor (Homo sapiens) (UniProt P03372) (assay: qHTS assay for small molecule antagonists of estrogen receptor alpha signaling (AID 588513)). Conditions: ER-alpha-UAS-bla HEK293, beta-lactamase ratio, antagonist mode; series mostly up to 76.9 µM.
Source text: NIH Chemical Genomics Center [NCGC]
U.S. Environmental Protection Agency [EPA]
National Institutes of Environmental Health Sciences [NIEHS]
National Toxicology Program [NTP]
Estrogen receptor alpha (ER-alpha) is an important member of nuclear hormone receptors. ER-alpha plays important role in breast cancer as well as in other women's health issues. The majority of breast cancers is estrogen receptor (ER) positive and depends on estrogen for growth. There is also growing concern for some of environmental chemicals which may contribute the increasing the incidence of breast cancer. Therefore, it is important to understand the effect of environmental chemicals in ER-alpha signaling pathway.
NCGC Assay Protocol Summary
Using a beta-lactamase reporter-gene under control of the ER response element, a cell-based assay [ER-alpha-UAS-bla GripTiteTM cell-Based Assay from Invitrogen] was used to measure ER-alpha signaling pathway in antagonist mode. ER-alpha-UAS-bla-GripTite HEK 293 cells were used with assay medium containing 2% charcoal/dextran treated FBS, 0.1 mM NEAA and 1 mM sodium pyruvate. Cells were cultured in this assay medium overnight in the flasks before the assay. The assay was performed in clear bottom black Greiner 1536-well plates. 17-beta-estradiol was used as a positive control in the screen. Library compounds were measured for their ability to inhibit the reporter gene activity. Compounds were screened in a titration series in 1536-well format. […] Data was normalized relative to 17-beta-estradiol control (0.5nM, 100%), and DMSO only wells (basal, 0%). Concentration-response titration points for each compound were fitted to the Hill equation yielding concentrations of half-maximal inhibition (IC50) and maximal response (efficacy) values.
qHTS protocol for ER-alpha beta-lactamase assay in antagonist mode
[Step] [Parameter] [Value] [Description]
1. Reagent; 5 uL; 5000 cells/well
2. Incubation; 37 C for 4 hrs
- Dose response, Start 38uM, 1:2 dilutions with duplicates
- Two columns with 38 and 19uM (final) concentration.
5. Agonist (Stimulator); 1uL; 17-beta-estradiol at 0.5nM (final) concentration
6. Incubation; 37 C for 18 hrs
7. Detection reagent; 1 uL of CCF4-dye
8. Incubation; RT for 2 hrs
9. Detection; Fluorescence; Envision plate reader or Acumen plate reader

Chain of Estrogen receptor (Homo sapiens) (P03372 whole entry, looked up): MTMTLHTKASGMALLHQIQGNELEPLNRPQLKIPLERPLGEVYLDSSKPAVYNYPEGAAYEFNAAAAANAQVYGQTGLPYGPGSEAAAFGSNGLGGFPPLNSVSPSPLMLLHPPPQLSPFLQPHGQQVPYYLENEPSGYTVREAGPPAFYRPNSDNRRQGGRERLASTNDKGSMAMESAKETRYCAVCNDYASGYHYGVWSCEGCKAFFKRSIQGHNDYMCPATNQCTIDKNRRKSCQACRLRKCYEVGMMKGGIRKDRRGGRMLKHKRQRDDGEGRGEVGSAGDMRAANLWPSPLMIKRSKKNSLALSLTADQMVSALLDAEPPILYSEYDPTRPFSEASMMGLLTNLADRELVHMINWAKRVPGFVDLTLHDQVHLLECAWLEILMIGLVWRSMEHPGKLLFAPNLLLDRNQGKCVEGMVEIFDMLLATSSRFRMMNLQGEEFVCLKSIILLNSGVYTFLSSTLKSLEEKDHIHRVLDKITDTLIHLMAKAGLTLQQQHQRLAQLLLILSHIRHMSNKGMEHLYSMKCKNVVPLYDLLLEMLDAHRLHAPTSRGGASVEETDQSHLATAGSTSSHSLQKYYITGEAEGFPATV

SMILES	outcome
COc1ccc2c(c1)c(CC(=O)O)c(C)n2C(=O)c1ccc(Cl)cc1	inactive
Cn1c(=O)c2[nH]cnc2n(C)c1=O	inactive
Cc1ccc(-c2cc(C(F)(F)F)nn2-c2ccc(S(N)(=O)=O)cc2)cc1	inactive
CC(C)Cc1ccc(C(C)C(=O)O)cc1 (stereo not given)	inactive
CC(C)C(=O)Nc1ccc([N+](=O)[O-])c(C(F)(F)F)c1	inactive
NCCS(=O)(=O)O	inactive
NS(=O)(=O)c1cc2c(cc1Cl)NCNS2(=O)=O	inactive
Cc1cn([C@H]2C[C@H](N=[N+]=[N-])[C@@H](CO)O2)c(=O)[nH]c1=O	inactive
Nc1c2c(nc3ccccc13)CCCC2	inactive
CCOC(=O)C(C)(C)Oc1ccc(Cl)cc1	inactive
O=c1[nH]cc(F)c(=O)[nH]1	inactive
Nc1ccn([C@H]2CC[C@@H](CO)O2)c(=O)n1	inactive
N[C@@H](Cc1c[nH]c2ccc(O)cc12)C(=O)O	inactive
COc1ccc2[nH]cc(CCNC(C)=O)c2c1	inactive
CC(C)(Oc1ccc(C2CC2(Cl)Cl)cc1)C(=O)O (stereo not given)	inactive
